Screening results from PubChem.
Compounds with a hit are over-represented: about 19% of the library has one in this group of screens.
uPA generation = cell surface uPA generation inhibition; cell surface uPA generation assay, qHTS; AID 540303; 330,000 tested, 0.31% active; Potency, µM (doses to about 38.3 µM), without a hit: at the top dose activity change, negative = inhibition, usual class: inhibitors; active means well fitted inhibition curve with a large enough effect; inconclusive means small, poorly fitted or top-dose-only effect; inactive means no such curve, though single readings can be large or run the other way; tested in mouse RAW 264.7 cells; further: potency means the concentration at half of the fitted maximal effect; nearly all actives have a fitted effect of over 55% in size
TDP1 cell CPT = DT40-hTDP1 cell growth loss with CPT. chicken DT40 Tdp1-/-;hTDP1 cells + 20 nM CPT, ATP luminescence, 48 h. Potency, µM (titrated, usually from 46.2 µM), for the others: at the top dose activity change, negative = growth inhibition, most hits filed as inhibitors. 420,000 tested, 12% active; further: potency means the concentration at half of the fitted maximal effect; nearly all actives have a fitted effect of over 55% in size
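Chicken DT40 Tdp1-/- cells complemented with human TDP1, 400 cells/well, exposed to compounds plus 20 nM camptothecin for at least 48 h at 37 C; viability read as ATP content by CellTiter-Glo luminescence.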
HT1080-NT tox = kills 2HG-producing HT-1080-NT fibrosarcoma cells; Potency, µM (highest dose often 46.1 µM), for inactives: at the highest dose activity, negative = less viability, most hits filed as cytotoxic; 360,000 tested, 1.6% active; HT-1080-NT fibrosarcoma viability, CellTiter-Glo ATP luminescence, 48 h;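 further: NT is the 2HG producing partner of a matched IDH1 knockdown line; potency means the concentration at half of the fitted maximal effect; 0% = DMSO-treated cells and -100% = media-only wells without cells; nearly all actives have a fitted effect of over 55% in size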
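Toxicity toward the 2HG-producing NT line was scored as %Activity, normalised to DMSO and no-cell wells, from CellTiter-Glo luminescence after 48 hours' treatment.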
IL1B secr inh = inflammasome signaling inhibition, IL-1 beta readout. THP-1 LPS/ATP IL-1B secretion, AlphaLISA, 16 h; stronger effect = lower value. 360,000 tested, 4.7% active. AID 743279. activity change, % at 57.5 µM; in the data active means activity change below about -50%; inconclusive means mostly about -30% to -49%
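Secreted IL-1B measured by AlphaLISA bead assay after 16 h compound exposure of THP-1 cells; compounds (final up to 57.5 uM) added 1 h before LPS (250 ng/mL) and ATP (1.25 mM) stimulation; lower signal means less secretion.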
HT1080 IDH1KD tx = HT-1080 IDH1 knockdown cell toxicity (counter line); HT-1080 IDH1 knockdown viability, ATP luminescence, 48 h; Potency, µM (doses to about 46.1 µM), for the others: top-dose activity, negative = toxicity, usual class: cytotoxic; 360,000 tested, 2% active;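 further: potency means the concentration at half of the fitted maximal effect; 0% = DMSO wells and -100% = cell-free medium wells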
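HT-1080-IDH1KD cells (IDH1 knocked down), 750/well in RPMI with 5% FBS, treated with compound 48 h at 37 degrees C. Viability by CellTiter-Glo luminescence, normalised to DMSO and no-cell wells; concentration-response curves classed.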
TDP1 cell noCPT = qHTS for Inhibitors of human tyrosyl-DNA phosphodiesterase 1 (TDP1): qHTS in cells in absence of CPT; DT40 Tdp1-/- hTDP1 cells, no CPT, ATP luminescence, 48 h; Potency, µM (top dose mostly 46.2 µM), inactives show at the highest dose activity change, negative = growth inhibition, hits mostly inhibitors; 420,000 tested, 15% active; AID 686978, 2013; further: potency means the concentration at half of the fitted maximal effect; nearly all actives have a fitted effect of over 55% in size
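Camptothecin absent (DMSO only). Human TDP1-complemented DT40 knockout cells, 400 cells/well, 37 °C for minimum 48 hr; ATP measured via CellTiter-Glo, 30 min dark incubation, luminescence.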
* = called active by the depositor; ? = inconclusive; . = no result given; [ ] = remark or other dose. Unless noted, the call rests on the fitted dose curve; in most records, active means well fitted curve in the direction sought with a large enough effect; inconclusive means small, poorly fitted or top-dose-only effect, or another doubt; inactive means no such curve, though single readings can be large; an effect the other way counts as inactive or inconclusive. Unless noted, on the % scale 0 is the no-effect control and ±100 the full control effect.

SMILES	uPA generation	TDP1 cell CPT	HT1080-NT tox	IL1B secr inh	HT1080 IDH1KD tx	TDP1 cell noCPT
CCCOc1ccc(/C=C/C(=O)OCC(=O)N(C)c2c(N)n(Cc3ccccc3)c(=O)[nH]c2=O)cc1OCC	-1%	?	2%	5	-3%	16µM*
COc1ccc(-c2nc(CSCC(=O)N3CCN(c4cc(Cl)ccc4C)CC3)c(C)o2)cc1	.	13µM*	.	.	.	16µM*
O=C(COC(=O)C1=COCCO1)Nc1ccc(Br)cc1Br	-4%	4%	5%	-14	11%	-25%
Cc1[nH]c2ccccc2c1/C=N/Nc1nc(Nc2ccc(F)cc2)nc(N2CCOCC2)n1	15%	-21%	-4%	1	0%	-24%
O=C(COc1ccc(C(=S)N2CCOCC2)cc1Cl)Nc1ccccc1Cl	-1%	-22%	16%	0	13%	-19%
Cc1cc(N2CCOCC2)n2nc(-c3cccc(F)c3)cc2n1	.	-21%	20%	30	11%	-9%
Cc1cccc(C(=O)N2CCc3cc(CNC(=O)c4ccc(Br)o4)ccc32)c1	.	18µM*	.	.	.	?
COc1ccccc1CNC(=O)C(=O)NCC(c1cccnc1)N1CCN(c2ccc(F)cc2)CC1 (stereo not given)	.	12µM*	.	.	.	13µM*
COc1cc2ccccc2cc1C(=O)OCc1nc2ccsc2c(=O)[nH]1	2%	5.8µM*	6%	-26	10%	?
CC(C)Cc1ccc(C(C)C(=O)Nc2ncccn2)cc1 (stereo not given)	-3%	-18%	-24%	-1	-29%	?
N#Cc1c(NC(=O)c2cnccn2)sc2c1CCCC2	-11%	9.2µM*	-20%	-7	-24%	12µM*
Cc1cc(C)c2cc(CN(Cc3ccco3)C(=S)NCC3CCCO3)c(=O)[nH]c2c1 (stereo not given)	13%	18µM*	-8%	0	-10%	16µM*
Cc1coc2c1C(=O)C(=O)c1c-2ccc2c(C)cccc12	-12%	2.9µM*	-11%	-12	-14%	4.6µM*
Cc1cnc(CNc2ccnc(-c3ccccc3CN(C)C)n2)cn1	.	1%	.	.	.	-2%
CCOc1ccc(OCC)c(NC(=O)C2CCN(S(=O)(=O)c3ccc(Br)s3)CC2)c1	.	3%	.	.	.	-12%
O=C(NCc1nc(-c2ccc(C(F)(F)F)cc2)no1)Nc1cc(Cl)cc(Cl)c1	?	10µM*	?	-94*	?	12µM*
CCCn1c(CCl)nc2cc(S(=O)(=O)N3CCOCC3)ccc21	-3%	4%	13%	37	-1%	-7%
Cc1ccc2nc(N(CCCN(C)C)C(=O)c3ccc(S(=O)(=O)N4CCc5ccccc5C4)cc3)sc2c1	-11%	5.2µM*	?	-96*	13µM*	5.8µM*
CCOC(=O)c1cccc(NC(=O)/C=C/c2ccc([N+](=O)[O-])cc2)c1	1%	15µM*	-12%	-22	-17%	8.2µM*
COc1ccc(C2(c3ccc(OC)cc3)NC(=O)N(CC(=O)N(C)c3ccccc3)C2=O)cc1	6%	?	-4%	?	-25%	?
Cc1ccc(C(=O)NC(=S)NCC2CCCO2)cc1[N+](=O)[O-] (stereo not given)	-5%	-8%	-3%	9	0%	?
CCOc1ccccc1N(CC(=O)N1CCCCCC1)S(=O)(=O)c1ccc(C)cc1	0%	23µM*	-2%	0	-7%	?
Fc1ccc(Nc2nc(SCc3cccc(F)c3)nc3ccccc23)cc1	.	15µM*	.	.	.	16µM*
